GPR151 activ: activates the human receptor GPR151; Q8TDV0; AID 1508602; PathHunter beta-arrestin GPR151 cells, luminescence; activation, % at 11.2 µM; actives 1% (n = 650,000); in the data active = activation above about 4.9%;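 also: 0% = median of compound wells and 100% = cells with positive control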
TEAD-YAP inh: TEAD-YAP interaction inhibition; HEK-TIYL cells, TEAD-Gal4/YAP UAS-luciferase luminescence; inhibition, % at 9.12 µM; actives 1.4% (n = 640,000); AID 1259422; in the data active = inhibition above about 32%;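 also: 0% = median of test compound wells and 100% = reference inhibitor wells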
MITF primary: blocks human microphthalmia-associated transcription factor. actives 0.91% (n = 650,000). AlphaScreen MITF homodimerization, bead proximity signal. inhibition, % at 2.6 µM. O75030; in the data active = inhibition above about 50%;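 also: 0% = vehicle wells with protein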
FBW7 activator: activators of human E3 ligase FBW7; Q969H0; AlphaScreen FBW7–phospho-cyclin E peptide binding, activator screen; normalized activity (activation), % at 26.1 µM; actives 0.13% (n = 650,000); AID 1259310; in the data active = normalized activity above about 1.9%;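 also: purified mutant Fbw7 with reduced substrate affinity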
MITF inh conf: human MITF inhibition, confirmation. actives 16% (n = 4,700). shares compounds with MITF primary. inhibition, % at 2.6 µM. AlphaScreen MITF homodimerization, biotin/His-MITF beads. AID 1259372;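 active = inhibition above a cutoff derived from the DMSO control wells, cut at about 28% in these data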;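 also: 0% = MITF dimer wells with DMSO only; inhibitors lower the bead chemiluminescence by keeping MITF from dimerizing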
AS interf DR: counter-screen: compounds optically interfering with AlphaScreen | shares compounds with MITF primary | AlphaScreen optical interference counterscreen, cell-free | IC50, µM | actives 6% (n = 480); call rule not given here
AS interf ctr: AlphaScreen optical interference, counter-screen; AID 1259376; actives 7.6% (n = 4,700); inhibition, % at 2.6 µM; LysRS AlphaScreen counterscreen, signal interference, triplicate; shares compounds with MITF primary;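 active = inhibition above a cutoff derived from the DMSO control wells, cut at about 30% in these data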
Numbers without * were called inactive; x = no result shown. Hits are enriched below; roughly 3.5% of the tested compounds scored in any of these assays.

SMILES	GPR151 activ	TEAD-YAP inh	MITF primary	FBW7 activator	MITF inh conf	AS interf ctr	others
c1ccc(COc2ccc(CNc3ccc(CNc4ncn[nH]4)cc3)cc2)cc1	-0.6	8.4	12.3	0.1	x	x
COc1ccc(OC)c(CN2CCN(Cc3ccc(OC)c(Br)c3)CC2)c1	-0.8	4.6	65.7*	-0.2	10.7	17.8
CC1=C(C(=O)OCCOc2ccccc2)C(c2cccc([N+](=O)[O-])c2)C2=C(CC(c3ccccc3)CC2=O)N1 (stereo not given)	0.6	10.2	-5.6	-0.2	x	x
Clc1ccc(N2CCN(Cc3ccoc3)CC2)cc1	0.0	-4.8	38.7	-0.3	x	x
CC(=O)Nc1cccc(NC(=O)CSc2ccc(-c3nc4cc(C)c(C)cc4[nH]3)cn2)c1	-1.0	-45.1	-13.1	-0.2	x	x
CCN1CCN(CCOc2ccccc2[N+](=O)[O-])CC1	-0.9	10.2	74.8*	-0.1	15.0	15.7
C/C=C/c1ccc(OCCCCn2cncn2)c(OC)c1	1.9	2.0	55.0*	0.5	-10.2	-8.0
c1cn2cc(Cc3nnc4n3CCC4)nc2s1	0.2	13.6	79.7*	-1.0	13.4	26.7
FC(F)(F)c1ccc(Cn2cnc3c(NCCOc4ccccc4)nc(N4CCN(c5ccccn5)CC4)nc32)cc1	1.6	6.6	18.9	0.3	x	x
COC(=O)c1c(OCc2ccccn2)cc(=O)n2c1CCN(C/C=C/c1ccco1)CC2	0.6	-14.7	7.2	-0.1	x	x
COc1ccc(CN2CCN(Cc3cccc4ccccc34)CC2)cc1	-0.3	10.2	57.5*	-0.1	20.9	19.0
Cc1cc(N)n(-c2ccc(Oc3ccccc3)cc2S(=O)(=O)O)n1	-1.1	5.7	51.9*	1.0	4.6	4.4
CCNC(=O)/C(C#N)=C/c1ccc(Cl)c(Cl)c1	0.8	-0.4	53.4*	0.0	-1.1	6.2
COc1ccccc1CN(C)CCc1ccccn1	-1.3	7.0	67.0*	1.4	-7.3	-2.6
Cc1ccc(OCCCCN2CCCC2)c([N+](=O)[O-])c1	0.0	4.0	82.9*	-0.2	-7.9	-2.2
Cc1ccc(S(=O)(=O)C2CCN(C(=O)c3cc(C)n(C)n3)CC2)cc1	0.1	7.5	2.8	0.0	x	x
COc1cccc(C(=O)NC(=S)N2CCN(c3ccc([N+](=O)[O-])cc3)CC2)c1	-0.1	1.5	71.6*	0.0	4.9	32.6*
COC(=O)c1c(OCCc2scnc2C)cc(=O)n2c1CCN(C)CC2	1.2	2.4	-6.9	-0.1	x	x
CCOC(=O)Cc1csc(NC(=O)CSc2nc3cccnc3n2C)n1	0.0	3.3	14.6	0.1	x	x
CSc1ccccc1NC(=O)CC1Sc2ccc(C(F)(F)F)cc2NC1=O (stereo not given)	-0.6	-3.7	55.6*	-0.2	-3.6	-6.5
Cc1ccc(Cn2c(=N)n(CC(O)COc3ccc(Cl)cc3)c3ccccc32)cc1 (stereo not given)	1.9	2.6	64.3*	-0.1	11.3	4.0
Cc1cc(NC(=O)c2ccc3c(c2)C(=O)N(CC2CCCO2)C3=O)no1 (stereo not given)	-0.2	-2.9	0.5	-0.2	x	x
COc1ccc(C2CC(=O)C3=C(C2)NC(C)=C(C(=O)OC2CCCC2)C3c2cccc(Cl)c2)cc1OC (stereo not given)	1.6	29.6	-8.0	0.1	x	x
NS(=O)(=O)c1ccc(NS(=O)(=O)c2ccc(O)c(C(=O)O)c2)cc1	0.7	8.0	1.6	-0.1	x	x
O=C1c2ccccc2C(=O)N1CCCCN(C(=O)c1cc([N+](=O)[O-])ccc1Cl)c1ccc(Cl)cc1	0.3	11.4	68.1*	0.1	5.9	11.1
SMILES	GPR151 activ	TEAD-YAP inh	MITF primary	FBW7 activator	MITF inh conf	AS interf ctr	others
CC1CCCCN1Cc1ccccc1C#N (stereo not given)	1.6	1.1	71.1*	0.2	-12.5	-7.0
Nc1nc(NCCO)cc(Nc2ccncn2)n1	1.0	-9.0	4.2	0.0	x	x
O=C(NC1CCCCC1)N[C@H]1C[C@H]2C(=O)N[C@@H](CO)C(=O)N2C1	-1.8	-0.3	-2.5	0.6	x	x
CCN(CC)c1nc(NCCOc2ccccc2)nc(Nc2cccc(N(C)C)c2)n1	-1.2	-6.4	60.7*	0.5	6.8	5.6
O=P(OCCN1CCOCC1)(c1ccccc1)c1ccccc1	2.1	-0.6	56.6*	0.0	5.5	10.7
Cc1cc([N+](=O)[O-])ccc1NC(=O)/C(C#N)=C/c1ccccc1Cl	-0.4	-3.2	-5.1	-0.2	x	x
COc1ccc(C)cc1NC(=O)Cc1c(C(=O)O)n(C)c2ccccc12	0.7	5.3	18.5	0.0	x	x
CCC(C)c1ccccc1OCCCN1CCOCC1 (stereo not given)	0.8	10.0	61.4*	-0.2	-7.6	10.7

Source: PubChem
